Hits are enriched below; roughly 2.9% of the tested compounds scored in any of these assays.
KLK7 zymogen act = proKLK7 zymogen activators, primary screen, biochemical, fluorescence intensity; activation, % at 7 µM; 370,000 tested, 0.9% active; purified proKLK7, EDANS-DABCYL substrate fluorescence; 100% is mature enzyme control, 0% vehicle; AID 652039, 2013; Kallikrein-7 (Homo sapiens), P49862;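 active = activation above the mean of all tested compounds plus 3 SD, computed per campaign excluding outliers beyond control limits, cut at about 13% in these data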
ADAM17 inh = ADAM17 inhibitors, primary screen, biochemical, QFRET; recombinant ADAM17, EDANS/DABCYL FRET peptide cleavage; inhibition, % at 6.95 µM; 370,000 tested, 0.83% active; AID 720648, 2013;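 active = inhibition above the mean of compounds lying between control limits plus 3 SD, set per campaign, cut at about 8.5% in these data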
Target sequence (P78536 215-824 limits assumed): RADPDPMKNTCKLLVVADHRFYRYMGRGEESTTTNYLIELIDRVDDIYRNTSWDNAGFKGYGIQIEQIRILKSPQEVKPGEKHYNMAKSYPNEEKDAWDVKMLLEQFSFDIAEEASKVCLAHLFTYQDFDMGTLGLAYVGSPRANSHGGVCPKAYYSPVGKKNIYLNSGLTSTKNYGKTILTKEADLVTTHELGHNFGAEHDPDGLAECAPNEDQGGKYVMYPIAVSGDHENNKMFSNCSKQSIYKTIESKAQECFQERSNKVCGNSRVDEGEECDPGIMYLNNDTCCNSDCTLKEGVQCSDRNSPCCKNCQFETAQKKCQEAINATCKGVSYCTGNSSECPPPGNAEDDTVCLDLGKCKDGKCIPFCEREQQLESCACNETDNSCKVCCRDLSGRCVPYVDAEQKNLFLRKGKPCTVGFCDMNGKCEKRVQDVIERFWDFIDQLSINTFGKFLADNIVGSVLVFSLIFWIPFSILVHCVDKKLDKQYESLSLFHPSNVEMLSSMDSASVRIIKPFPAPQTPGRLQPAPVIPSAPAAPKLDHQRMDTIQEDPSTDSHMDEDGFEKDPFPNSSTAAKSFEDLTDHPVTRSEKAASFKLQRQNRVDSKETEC
ADAM10 inh = human ADAM10 inhibitors, primary screen, biochemical, QFRET, HTS; AID 720582, 2013; Disintegrin and metalloproteinase domain-containing protein 10 (Homo sapiens), O14672; 370,000 tested, 0.62% active; recombinant ADAM10, EDANS/DABCYL FRET peptide cleavage, 3 h; inhibition, % at 7 µM;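 active = inhibition above a per-campaign cutoff equal to the mean of compounds falling between control-based bounds plus 3 SD, cut at about 20% in these data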
PLC-gamma1 inh = PLC-gamma1 enzyme inhibitors, primary screen, biochemical, fluorescence, purified enzyme | fluorogenic substrate | inhibition, % at 12.2 µM | 370,000 tested, 0.84% active | AID 720700, 2013; in the data active = inhibition above about 9.5%
PLCb3 inh = human PLC-beta3 inhibitors, primary screen, biochemical, fluorescence; 1-phosphatidylinositol 4,5-bisphosphate phosphodiesterase beta-3 (Homo sapiens), Q01970; Purified PLC-beta3, fluorogenic substrate; inhibition, % at 12.2 µM; 370,000 tested, 0.18% active; in the data active = inhibition above about 11%
KLK7 act conf = proKLK7 zymogen activators, confirmation, biochemical, fluorescence intensity, triplicate; AID 686949, 2013; 3,200 tested, 68% active; shares compounds with KLK7 zymogen act; purified proKLK7, EDANS-DABCYL substrate fluorescence; scaled: vehicle 0, mature enzyme 100; activation, % at 7 µM;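 active = activation, as change over the incubation, above the mean of all tested compounds plus 3 SD, cut at about 13% in these data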
EDANS-DABCYL int = EDANS-DABCYL substrate optical interference, artefact control for kallikrein-7 zymogen activator project, biochemical, fluorescence intensity, high throughput; shares compounds with KLK7 zymogen act; no enzyme, 4 h; solvent 0%, active enzyme control 100%; activation, % at 7 µM; 3,200 tested, 80% active; AID 686952, 2013;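 active = activation above the all-compound mean plus 3 SD, ignoring values outside control-based bounds, cut at about 4.8% in these data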;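 also: value is the 4 h activation minus the activation read at time zero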
K7 EDANS ctr = counter-screen for kallikrein-7 activators: EDANS-DABCYL interference, dose response; shares compounds with KLK7 zymogen act; EDANS-DABCYL peptide fluorescence interference, no enzyme; EC50, µM; 250 tested, 20% active; AID 720493;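 active = compounds that raise the fluorescence signal in this interference counterscreen, with EC50 at or below 10 µM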;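 also: intact quenched peptide substrate alone read at 355 nm excitation and 520 nm emission; signal is fluorescence gain from T0 to T4 after four hours at room temperature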
Large screens that a line does not name were inactive (follow-up assays come after a bar, where shown).

CCC1(c2ccccc2)NC(=O)N(CC(=O)Nc2cc(S(=O)(=O)N3CCCCCC3)ccc2OC)C1=O (stereo not drawn)	none
O=C(NC1CCCC1)C1C(c2ccc(C(F)(F)F)cc2)=Nc2ccccc2N1C(=O)c1cccc2ccccc12 (stereo not drawn)	none
Cc1cc(=O)n2c(ccc3ccccc32)c1C#N	none
CC(Nc1ccc2c(c1)OCCO2)C(=O)Nc1ccc2c(c1)OCO2 (stereo not drawn)	KLK7 zymogen act 49 | KLK7 act conf 39 | EDANS-DABCYL int 52
CCOC(=O)c1cnn2c(C)cc(-c3ccccc3)nc12	KLK7 zymogen act 24 | KLK7 act conf 21 | EDANS-DABCYL int 32
COc1ccc(Nc2nc(N)nc(CSC(=S)N3CCCCC3)n2)cc1	none
CCCc1cc(=O)oc2cc(C)cc(OCC(=O)N3CCC(C(=O)O)CC3)c12	KLK7 zymogen act 16 | KLK7 act conf 13 | EDANS-DABCYL int 16
O=C(NCc1ccccc1)c1cc2ccc(O)cc2oc1=O	KLK7 zymogen act 58 | KLK7 act conf 69 | EDANS-DABCYL int 71
O=[N+]([O-])c1cc(Br)c(Nc2ccccc2)c([N+](=O)[O-])c1	none
COCc1cc(N2CCN(C(=O)OC(C)(C)C)C[C@H]2C)ccc1N1CC[C@H](O)C1	none
COc1ccc2ccc(=O)oc2c1	none
O=C(CNC(=O)OCc1ccccc1)Oc1ccc2ccc(=O)oc2c1	KLK7 zymogen act 56.1 | KLK7 act conf 183.1 | EDANS-DABCYL int 261.2
COC(=O)[C@]12C[C@H](CC(=O)NCc3cccs3)C(=O)N(Cc3cccc4ccccc34)C1=C[C@H](C(C)(C)C)O[C@@H]2C	none
O=C(CCN=C1NS(=O)(=O)c2ccccc21)OCC(=O)c1ccccc1	none
CCOC(=O)C1CCN(C(c2cc3c(C)ccc(C)c3[nH]c2=O)c2nnnn2C2CCCCC2)CC1 (stereo not drawn)	KLK7 zymogen act 27 | KLK7 act conf inactive | EDANS-DABCYL int inactive
Nc1ccc2nc3c(=O)n(C4CCCCC4)c(=O)[nH]c3nc2c1	KLK7 zymogen act 14 | KLK7 act conf inactive | EDANS-DABCYL int 7.6
O=C(NCc1ccccc1)[C@@H]1CCCN1C(=O)[C@H]1CCCN1C(=O)c1ccc(Cl)cc1	none
O=C1c2ccccc2NC(c2ccncc2)N1c1ccccn1 (stereo not drawn)	KLK7 zymogen act 35.9 | KLK7 act conf 18.4 | EDANS-DABCYL int 29.4
COc1ccc(CSc2n[nH]c(C)n2)cc1[N+](=O)[O-]	none
COc1ccc(/C=C(\C#N)C(=O)NCc2ccccc2)cc1	KLK7 zymogen act 38 | KLK7 act conf inactive | EDANS-DABCYL int inactive
CS(=O)(=O)Nc1ccc(C(=O)Nc2ccc3ccccc3c2)cc1	KLK7 zymogen act 13 | KLK7 act conf inactive | EDANS-DABCYL int inactive
CCOC(=O)C1CCN(C(=O)Nc2ccc3nccnc3c2)CC1	KLK7 zymogen act 14 | KLK7 act conf 71 | EDANS-DABCYL int 71
c1ccc2c(-c3cnc4cccnn34)cncc2c1	KLK7 zymogen act 25 | KLK7 act conf 20 | EDANS-DABCYL int 21
Nn1c(COc2cccc(Br)c2)nnc1SCC(=O)NCC1CCCO1 (stereo not drawn)	none
O=c1ccn(C2CCCCC2)c(=O)[nH]1	none
CC1=C(C#N)C(c2cccnc2)C2=C(CC(C)(C)CC2=O)N1 (stereo not drawn)	KLK7 zymogen act 38 | KLK7 act conf 67 | EDANS-DABCYL int 52 | K7 EDANS ctr inactive
CCOc1ccc2c(c1)/C(=C(\C(Cl)=C(Cl)Cl)[N+](=O)[O-])N2	KLK7 zymogen act 18 | KLK7 act conf 53 | EDANS-DABCYL int 61
COc1ccccc1C(=O)/C=C/c1ccc(N2CCCCC2)c([N+](=O)[O-])c1	none
COc1ccc(CN(CCN2CCOCC2)C(=O)c2cc(Cl)ccc2F)cc1OC	none
CCOC(=O)c1[nH]c2ccc(OC)cc2c1NC(=O)CCN1CCSCC1	KLK7 zymogen act 17 | KLK7 act conf inactive | EDANS-DABCYL int 10
CCc1nc2ccc(C(=O)NC3CCN(Cc4ccccc4)CC3)cn2c1N(C)Cc1ccc(N(C)C)cc1	none
O=Cc1cn(-c2ccccc2)nc1-c1cc2cc(O)ccc2oc1=O	KLK7 zymogen act 197 | KLK7 act conf 561 | EDANS-DABCYL int 549
O=c1[nH]c2ccccc2nc1-c1cccs1	KLK7 zymogen act 31.6 | KLK7 act conf 31.7 | EDANS-DABCYL int 42.5
COc1cccc(C(=O)Nc2ccc(C(=O)NCC3COc4ccccc4O3)cc2)c1 (stereo not drawn)	none
CCCCOc1ccc(C2(C)NC(=O)NC2=O)cc1 (stereo not drawn)	none
C[C@@H]1CCN(C2CC2)S(=O)(=O)c2c(cccc2N2CCC[C@@H]2C)O1	none
CCOC(=O)c1cnn2c(C(F)(F)F)cc(-c3ccco3)nc12	KLK7 zymogen act 31 | KLK7 act conf 26 | EDANS-DABCYL int 43
C[C@H](O)[C@@H]1C(=O)N2CCc3c([nH]c4ccccc34)[C@@H]2C[C@@H]1N(C)C(=O)NC1CCCCC1	KLK7 zymogen act 36 | KLK7 act conf 26 | EDANS-DABCYL int 21 | K7 EDANS ctr 8.4
O=C(CSc1nc2ncc(Br)cc2[nH]1)c1cccc([N+](=O)[O-])c1	none
COc1ccc(CC(N)c2csc(Nc3ccc(S(C)(=O)=O)cc3)n2)cc1 (stereo not drawn)	KLK7 zymogen act 27 | KLK7 act conf inactive | EDANS-DABCYL int inactive
COc1ccc2[nH]c(=O)c(C(=O)O)cc2c1	KLK7 zymogen act 19 | KLK7 act conf inactive | EDANS-DABCYL int 21
COc1cc(C=Nc2ccccc2C(=O)Nc2ccccc2)cc(OC)c1OC	KLK7 zymogen act 18.7 | KLK7 act conf 17.9 | EDANS-DABCYL int 22.4
Cc1ccc(S(=O)(=O)c2c(N)n(CCCO)c3nc4ccccc4nc23)cc1	KLK7 zymogen act 14 | KLK7 act conf inactive | EDANS-DABCYL int inactive
CC(C)C[C@H]1COc2cccc(F)c2S(=O)(=O)N1Cc1cn(Cc2ccco2)nn1	none
CC(NC(=O)OC(C)(C)C)C(=O)Oc1ccc2ccc(=O)oc2c1 (stereo not drawn)	KLK7 zymogen act 89.4 | KLK7 act conf 466.5 | EDANS-DABCYL int 445.2

Screening results deposited in PubChem by The Scripps Research Institute Molecular Screening Center.
